In publication PMC7819943, “Rice protein-binding microarrays: a tool to detect cis-acting elements near promoter regions in rice”:
Over roughly 35,000 sequences, “fluorescence intensity (a.u.)” has its median near 10,000; the highest 2% begin near 52,000. The sample holds the highest values, similar sequences and a random draw of the others, so the mix is not that of the screen.

Target: T1, OsWOX13 (Oryza sativa, UniProt Q5QMM3 1-267)
T1 sequence: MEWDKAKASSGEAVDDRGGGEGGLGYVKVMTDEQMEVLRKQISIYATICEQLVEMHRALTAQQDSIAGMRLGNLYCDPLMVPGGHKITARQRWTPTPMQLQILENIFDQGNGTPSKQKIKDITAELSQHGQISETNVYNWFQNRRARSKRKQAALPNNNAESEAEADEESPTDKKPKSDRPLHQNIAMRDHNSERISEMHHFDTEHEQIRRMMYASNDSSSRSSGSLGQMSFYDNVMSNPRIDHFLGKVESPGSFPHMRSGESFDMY
Experiment: protein-binding microarray (RPBM); PBS, 2% BSA, 51.3 ng/ul salmon testes DNA, 50 uM zinc acetate, 200 nM TF, 25 C, 1 h; high values mean tight binding
Conditions: protein: recombinant; tags: N-terminal polyhistidine and DsRed monomer fusion (pET32a); label: CyDye5-dUTP incorporated in the synthesized complementary strand; 3' TTTTT single-stranded linker to array surface; dsDNA, one strand shown
How it was run: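 Polyhistidine-tagged DsRed fusions of transcription factors, joined at the N-terminus, were expressed in E. coli BL21-CodonPlus and isolated on Ni–NTA. They were incubated at 200 nM for 1 h at 25 °C on a custom Agilent array, double-stranded and BSA-blocked, in PBS with 2% BSA, salmon testes DNA and 50 µM zinc acetate. The binding signal is per-feature fluorescence intensity (arbitrary units) read on an Axon 4000B scanner after washing.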

| Sequence | binding signal |
| --- | --- |
| CACTATTAATTGTGCTTAGAGCAAGTTTAATAGTGTAGCCCGGAGTCACCTAGTGCAG | 9860 fluorescence intensity (a.u.) |
| TTTGCTAGATTGGAGCAAATCGCATATTCTTAACCCCACCCGGAGTCACCTAGTGCAG | 21600 fluorescence intensity (a.u.) |
| ATAATTGAGTAGATAATCCTTGCAATAATCCGCTCAATAACGGAGTCACCTAGTGCAG | 8180 fluorescence intensity (a.u.) |
| TAACGGATTGATACATCTGGTTACAAATGTGCACTACATACGGAGTCACCTAGTGCAG | 3880 fluorescence intensity (a.u.) |
| GAAATTAATAACAAATTAAAACCAGAGCCAGCTGACTGCTCGGAGTCACCTAGTGCAG | 21700 fluorescence intensity (a.u.) |
| AATAACACAATTGTTGATAATTGTTGGATTACTTTGTGAGCGGAGTCACCTAGTGCAG | 16000 fluorescence intensity (a.u.) |
| CAATGCTTGCTTGATTGGGAGCGCGTCGTCGAGGGCGTCGCGGAGTCACCTAGTGCAG | 14400 fluorescence intensity (a.u.) |
| TTTGGGTGTTAGTGTCTTAATTAGTGTGTGAGCCCCATCCCGGAGTCACCTAGTGCAG | 3790 fluorescence intensity (a.u.) |
| ATGTACTTAATTCAATTTGTCAAAAGAATTATGTATCCCTCGGAGTCACCTAGTGCAG | 3990 fluorescence intensity (a.u.) |
| CCGACGGCTCAGATTGACTGCAGTAGTGGGTATCTCTTCTCGGAGTCACCTAGTGCAG | 13700 fluorescence intensity (a.u.) |
| AGGTTGCAATCATTGGCCAGACGTTGCATGTCGTTGTTGACGGAGTCACCTAGTGCAG | 13700 fluorescence intensity (a.u.) |
| TCCTGTAACAGAATTGGAAAACCCAATCTGGCGACGGCTGCGGAGTCACCTAGTGCAG | 9790 fluorescence intensity (a.u.) |
| AAACAGACAAACTACACTAATTGTGATGACTCTGGATTTTCGGAGTCACCTAGTGCAG | 8340 fluorescence intensity (a.u.) |
| ATGGAAATTGATTAGGAGATTATTGATGCGATAAGTAGTACGGAGTCACCTAGTGCAG | 37000 fluorescence intensity (a.u.) |
| ATTAATTACGCGCTAATCGTTGCTCCGTTTTCCGTGCAAACGGAGTCACCTAGTGCAG | 11400 fluorescence intensity (a.u.) |
| TGCTAATGATGGATTAATTAGGCTTAATAAATTCGTCTCGCGGAGTCACCTAGTGCAG | 54700 fluorescence intensity (a.u.) |
| GCCGGGAGGGAGGGAGGGAGGGAGGGAGGGAGACCCCGCACGGAGTCACCTAGTGCAG | 9960 fluorescence intensity (a.u.) |
| TGATTTGATTTTCAGTTTTGCACCATGCGATCGATCGAGACGGAGTCACCTAGTGCAG | 4320 fluorescence intensity (a.u.) |
| TTAATTGATCAATAATCACTGTTCCTTCTCAAGTAGTCAACGGAGTCACCTAGTGCAG | 64600 fluorescence intensity (a.u.) |
| TTGGCCTTCAATCATTGACACTTGGACAGAACAAATCAATCGGAGTCACCTAGTGCAG | 26000 fluorescence intensity (a.u.) |
| CGGGTTTGATTTGATTTGATTTTGATTTTGATTTGCTTCTCGGAGTCACCTAGTGCAG | 53400 fluorescence intensity (a.u.) |

| Sequence | binding signal |
| --- | --- |
| AAACAAATGATTTTATTCATTTACTCATTCATCATATCACCGGAGTCACCTAGTGCAG | 10300 fluorescence intensity (a.u.) |
| ATAATTTGCTAATACTTAATTAATCACGTGTTAATGGATCCGGAGTCACCTAGTGCAG | 36600 fluorescence intensity (a.u.) |
| CATAATTGCTGATATTTTGTCTTTGGAGTTTGATCCATGGCGGAGTCACCTAGTGCAG | 44200 fluorescence intensity (a.u.) |
| ACTTGTTGAAAATTGATTGCTTTGTTGTTGTAGTGTTTACCGGAGTCACCTAGTGCAG | 23600 fluorescence intensity (a.u.) |
| TGCGAAATTTAGCGTGAGAAATTAAGTGATTGATTGAGAGCGGAGTCACCTAGTGCAG | 26900 fluorescence intensity (a.u.) |
| TTTGTTGCTTTACTTGGGAGATTGATCGCTAAACGAGTCACGGAGTCACCTAGTGCAG | 3150 fluorescence intensity (a.u.) |
| GTAAAAGTTAATTGATTTGTTTATACCCTCAAATAGCCATCGGAGTCACCTAGTGCAG | 58700 fluorescence intensity (a.u.) |
| CACGATGATTGTTTGTATATGGAAACACCAAAATGGTCTACGGAGTCACCTAGTGCAG | 54700 fluorescence intensity (a.u.) |
| GCTCGATTGCCTTTTCATCATTCACATTGTTCTTCTTCTTCGGAGTCACCTAGTGCAG | 11600 fluorescence intensity (a.u.) |
| GTTAATTTTGTCGAGTTAATTGGATCTTTGCTTTGATGGGCGGAGTCACCTAGTGCAG | 57600 fluorescence intensity (a.u.) |
| ACCCTTGATTTACTTGATAATTTGTTATATGTCCCCATCCCGGAGTCACCTAGTGCAG | 49800 fluorescence intensity (a.u.) |
| TCGTAAATTTAAATCCATAGATTTAAGGAATACTTAGGCTCGGAGTCACCTAGTGCAG | 25900 fluorescence intensity (a.u.) |
| CCATCGTAATTGATCGAAAACTGACAACATGTTAGGGTTGCGGAGTCACCTAGTGCAG | 12700 fluorescence intensity (a.u.) |
| TTAAAATTATTTTATAATTAATATTTATTATTATTATTAGCGGAGTCACCTAGTGCAG | 12400 fluorescence intensity (a.u.) |
| TATTGATTGGTTCAGATGGAGACATGTGCAACTTCGTGCTCGGAGTCACCTAGTGCAG | 61700 fluorescence intensity (a.u.) |
| CTGATTGGTTAGTAAGAGAATGTTGGTGGTGAAGTTGTTACGGAGTCACCTAGTGCAG | 29900 fluorescence intensity (a.u.) |
| GTTGTACCACTGATTGGACTGCCTGCTTACCGATAATTAACGGAGTCACCTAGTGCAG | 24500 fluorescence intensity (a.u.) |
| ATTTGCTAATGACGGATTAATTAGATTTAATAAATTCATCCGGAGTCACCTAGTGCAG | 39700 fluorescence intensity (a.u.) |
| CTAATTGATTAGTAAACTATTTATATAGGACTGTTGTTTTCGGAGTCACCTAGTGCAG | 58300 fluorescence intensity (a.u.) |
| AATAAATCTATAATTTTATGATATTATGACTTAAATCTATCGGAGTCACCTAGTGCAG | 4790 fluorescence intensity (a.u.) |
| GGTGACAGTTTGGTTAGTGACAAATAGTTACATTCTCGTTCGGAGTCACCTAGTGCAG | 5070 fluorescence intensity (a.u.) |
